PubChem BioAssay AID488890 (Southern Research Specialized Biocontainment Screening …, 2010)
The campaign covered roughly 320,000 compounds. About 1,300 (0.41%) were called active. About 3% were inconclusive and are not listed. No rule for the calls is given here. A selection follows. Entries with a potency or affinity are not part of this list.

assay: growth inhibition of non-replicating M. tuberculosis (AID 488890); conditions: Mycobacterium tuberculosis non-replicating, at 25 µM, stronger effect = higher value;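 also: plate controls were DMSO cells for no effect and high antibiotic wells for full effect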

Structure (SMILES) | inhibition [%]
O=S(=O)(Nc1ccc(Nc2ccccc2)cc1)c1ccc(F)cc1 | 45.8
O=C(COC(=O)c1ccc2ncsc2c1)NCc1ccccc1Cl | 19.4
CC(=O)Nc1ccc(S(=O)(=O)N2CCSC2C(=O)O)cc1 (configuration not stated) | 1.73
CCN(CC)S(=O)(=O)c1ccc(Oc2ccccc2)cc1 | 30.3
COc1ccc2c(Cl)c(C(=O)N/N=C/c3c(C)[nH]c4ccccc34)sc2c1 | -5.52
CC(C)C(c1nnnn1Cc1ccccc1)N1CCc2ccccc2C1 (configuration not stated) | 11
Cc1cccc(N2C(=O)/C(=C/c3ccccn3)SC2=S)c1 | 0.34
Cc1ccc(C)c2[nH]c(=O)c(CCNC(=O)c3ccc(Br)o3)cc12 | -3.61
COc1ccc(CCNC(=O)COc2ccc(-c3ccc(C)cc3)cc2)cc1OC | 25.9
O=C(Nc1ccc(Cl)c(Cl)c1)Nc1ccc(Br)cc1F | 75.2
O=[N+]([O-])c1ccc(-n2nnnc2-c2ccccc2)cc1 | -9.53
O=[N+]([O-])c1cccc(-c2nnnn2-c2cccc(F)c2)c1 | -0.82
CC(C)[C@H](NC(=O)C1CCN(S(=O)(=O)c2ccc(F)cc2)CC1)C(=O)NCc1ccco1 | 8.72
COc1cc(OC)cc(C(=O)N[C@H](C(=O)OCC(N)=O)C(C)C)c1 | -12.8
CCNC(=O)N(C)C[C@H]1N[C@@](C)(C(=O)OC)[C@H]2C(=O)N(C)C(=O)[C@@H]12 | 2.38
CNC(=S)NNc1nc(N2CCOCC2)nc(N2CCOCC2)n1 | -5
CCCC(=O)N/N=C1\CS(=O)(=O)N(C)c2ccsc21 | 1.81
Cc1cccc(C(=O)N/N=C2\CS(=O)(=O)N(C)c3ccsc32)c1 | 56.1
CN1c2ccsc2/C(=N/NC(=O)c2c(F)cccc2F)CS1(=O)=O | -25.7
Cc1ccc(NC(=O)C2=C(O)c3sccc3N(C)S2(=O)=O)cc1 | 18.9
Cc1ccccc1NC(=O)C1C2C=CC(C3CC23)C1C(=O)O (configuration not stated) | -10.4
Cc1ccc(NC(=O)c2ccc3snnc3c2)cc1C | -6.47
O=C(CCN1CCN(C/C=C/c2ccccc2)CC1)Nc1ccccc1F | -1.04
COc1ccc2[nH]c(=O)c(C(=O)O)cc2c1 | -0.72
O=C(N/N=C/c1ccccn1)c1ccc([N+](=O)[O-])cc1Cl | 74.4
O=C(N/N=C/c1ccccn1)c1ccc(NC(=O)c2cccc([N+](=O)[O-])c2)cc1 | 7.23

Structure (SMILES) | inhibition [%]
O=C(N/N=C/c1ccc2nccnc2c1)c1cccc([N+](=O)[O-])c1 | -21.3
O=C(N/N=C/c1ccccn1)c1ccncc1 | 75.3
CCCCC(CCC(=O)Nc1ccn(-c2ccccc2)n1)C(=O)O (configuration not stated) | -15.5
Cc1nnc(C)n1N | -10.3
COc1ccc(NC(=O)CN2CCN(C(=O)C3CCCO3)CC2)c(OC)c1 (configuration not stated) | -13.5
O=C(NC1CCOc2ccccc21)c1ccccn1 (configuration not stated) | 75.5
O=C(NC1CCCc2ccccc21)c1ccc(Cl)nc1 (configuration not stated) | 72.1
O=C(O)c1cc(N/N=C/c2c(O)ccc3ccccc23)ccc1Cl | 0.25
COc1ccc2ccccc2c1/C=N/Nc1ccc(Cl)c(C(=O)O)c1 | -12.5
CC(C)(C)OCC1CO1 (configuration not stated) | -2.36
Cc1ccccc1SCC(=O)Nc1ccc(N2CCOCC2)cc1 | 0.16
COc1ccccc1Nc1nn2c(=O)c3ccc(C(=O)N4CCC(C)CC4)cc3nc2s1 | 33.4
COc1nc(OC)nc(Oc2ccc(Cl)cc2[N+](=O)[O-])n1 | 2.78
COc1ccc(OCCNc2cc(Cl)ccc2[N+](=O)[O-])cc1 | -1.86
CCc1ccccc1OCCCN1CCCC1 | 4.44
Cc1cc(-n2cnnn2)ccc1C(C)C | 9.21
Nc1cccn2c(-c3ccc(Cl)c(Cl)c3)cnc12 | 54.7
Cn1c(-c2ccc(Cl)cc2)cnc1N | 52.6
COc1ccc(C(C)=O)cc1CSc1nc(C)cc(C)n1 | 6.97
O=C(O)C(Br)CBr (configuration not stated) | 20.6
Cc1c(Cl)cccc1NC(=O)Cn1cccc1 | 4.11
Cc1cccc(N2CCN(C(=O)Cn3nc(C)n4cccc4c3=O)CC2C)c1 (configuration not stated) | -17.1
Cc1c(Cl)cccc1NC(=O)Cn1cc(C(F)(F)F)cc(Cl)c1=O | 3.98
Cc1cc(C)c2c(=O)n(CC(=O)NC3CCCC3)sc2n1 | 6.3
CCCNC(=O)Cn1sc2nc(C)cc(C)c2c1=O | 2.63
Cc1cc(C)c2c(=O)n(CC(=O)N3CCC(N4CCCCC4)CC3)sc2n1 | -11.9

Structure (SMILES) | inhibition [%]
COCCCn1nnnc1SCC(=O)N1c2ccccc2CC1C (configuration not stated) | 0.95
CC(=O)Nc1ccc2c(c1)C(=O)N(C1CCCCC1)C2=O | -7.24
CCOc1ccc(OCCC(=O)OCC(=O)N2CCN(S(=O)(=O)c3ccc(Cl)cc3)CC2)cc1 | 40.6
Cc1ccc(NC(=O)C(C)SCc2nc3sc(C)c(C)c3c(=O)[nH]2)nc1 (configuration not stated) | -7.05
C[C@H](NC(=O)[C@@H]1Cc2ccccc2CN1C(=O)OC(C)(C)C)C(=O)NCC1CCCO1 (some centres not stated) | 6.8
CC(=O)Nc1nc2ccccc2n1CCN(C)C | 14.6
Nc1nc2ccccc2n1CCOc1ccc(Cl)cc1 | 79
Nc1nc2ccccc2n1CCOc1ccc(F)cc1 | 11
O=C(O)c1ccc(NCc2nc3ccccc3n2CCOc2ccccc2Cl)cc1 | 30.7
O=C(CCc1nnc(CCCCc2ccccc2)o1)NCCC1CCCCO1 (configuration not stated) | 15.1
CCCNC(=O)NC(=O)CN1CCCC1c1ccc2c(c1)OCCO2 (configuration not stated) | -16.2
CCCNC(=O)N1CCN(S(=O)(=O)c2ccc3c(c2)OCCO3)CC1 | 1.44
CCOC(=O)c1c(CC(C)C)csc1/N=C/C1C(=O)CC(C)(C)CC1=O | -10.2
OCC1(Cc2ccc(F)cc2)CCCN(CCCC(F)(F)F)C1 (configuration not stated) | -19.8
Cc1ccc(S(=O)(=O)N2[C@@H](c3ccc4c(c3)OCO4)C(C(=O)O)=C[C@H]2C(C)(C)C)cc1 | 41.7
CC1Cc2ccccc2N1C(=O)COC(=O)c1cc(Br)ccc1O (configuration not stated) | 62.7
O=C(CCC(=O)c1cccs1)c1cccs1 | 68.8
O=C(CCC(=O)N1CCN(c2ccccn2)CC1)c1cccs1 | -4.25
Cc1ccc(NC(=O)N2CCCCCC2)c(C)c1 | -16.7
Cc1cccc(-c2c3c(=O)n(C)c(=O)n(C)c3cn2-c2ccc(O)cc2)c1 | -12.8
CC(C)NC(=O)c1cc(-n2cnnc2)ccc1Cl | 2.78
CCOC(=O)C1=C(c2ccccc2)Nc2ncnn2C1c1ccc(C(=O)O)cc1 (configuration not stated) | 1.92
COC(=O)c1ccc(CNC(=O)c2ccc(COc3ccccc3)cc2)cc1 | 10.8
CCOC(=O)C1=C(c2ccccc2)NC(=O)NC1c1ccc(OCC#N)c(OC)c1 (configuration not stated) | -4.72
CCOC(=O)C1=C(c2ccccc2)NC(=O)NC1c1ccc(OC)c(OC)c1 (configuration not stated) | 2.41
